Reference: PubChem BioAssay (Tox21)
Results filed as inconclusive are left out. Activity calls are given as the source filed them. Unless noted, the call rests on the fitted dose curve; in most records, active means well fitted curve in the direction sought with a large enough effect in the repeat runs; inconclusive means weak or mixed curves; inactive means no such curve, though single readings can be large; an effect the other way counts as inactive or inconclusive. Where a SMILES comes first, the peptide text is derived from it. [ ]: non-standard residue; d: D form. pGlu = O=C1CC[C@@H](C(=O)O)N1

Tests used:
[1] = qHTS assay to identify small molecule agonists of the vitamin D receptor (VDR) signaling pathway - cell viability counter screen (AID 743224); further: series mostly up to about 63 µM; on the % scale 0 is the no-effect control and ±100 the full control effect; nearly all actives have a fitted effect of over 50% in size
Outline: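 Cells: VDR-bla, 2,000/well, settled 4 h. Treatment: compounds in DMSO, 16 h, 37C/5% CO2. Readout: CellTiter-Glo luminescence after 30 min RT.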

[2] = qHTS assay to identify small molecule antagonists of the vitamin D receptor (VDR) signaling pathway - cell viability counter screen (AID 743225); further: on the % scale 0 is the no-effect control and ±100 the full control effect; nearly all actives have a fitted effect of over 50% in size
Outline: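 HEK293T VDR-bla; cpd + 1a,25-(OH)2D3 3 nM final, 16 h 37C/5% CO2; B/G FRET substrate 2 h RT; then CellTiter-Glo 30 min RT, luminescence.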

[3] = qHTS assay to identify small molecule agonists of the NFkB signaling pathway - cell viability counter screen (AID 1159515; calls by dose curve; further: series mostly up to about 61 µM; on the % scale 0 is the no-effect control and ±100 the full control effect; nearly all actives have a fitted effect of over 55% in size)
Outline: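 Cells are seeded (2,000 NFkB-bla ME-180 per well), rested overnight, and dosed with DMSO-dissolved compounds for 5 hr at 37 C. Viability is then read by CellTiter-Glo luminescence after 30 min at room temperature.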

[4] = qHTS assay to identify small molecule agonists of the endoplasmic reticulum stress response signaling pathway (AID 1159516; active means well fitted activation curve with a large enough effect in the signal ratio in the repeat runs, not every such curve was filed as active; the % refers to the signal ratio; further: on the % scale 0 is the no-effect control and ±100 the full control effect)
Outline: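 Cells are seeded at 1,500 per well and incubated overnight. Compounds in DMSO are added for 5 hr at 37 C, then beta-lactamase FRET substrate for 2 hr at room temperature, and fluorescence at 460 and 530 nm is measured.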

[5] = qHTS assay to identify small molecule agonists of the endoplasmic reticulum stress response signaling pathway - cell viability counter screen (AID 1159517; calls by dose curve;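 further: HeLa cells carrying an ER stress response element beta-lactamase reporter; series mostly up to about 61 µM; on the % scale 0 is the no-effect control and ±100 the full control effect; nearly all actives have a fitted effect of over 50% in size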)
Outline: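 Cytotoxicity of test compounds toward ESRE-bla HeLa cells was assessed after 5 hr exposure. The luminescent CellTiter-Glo signal was measured 30 min after reagent addition.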

[6] = qHTS assay to identify small molecule antagonists of the retinoid-related orphan receptor gamma (ROR-gamma) signaling pathway - cell viability counter screen (AID 1159520); further: on the % scale 0 is the no-effect control and ±100 the full control effect; nearly all actives have a fitted effect of over 50% in size
Outline: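 Tet-on ROR gamma CHO cells (1,000/well) were plated 4 hr, given compounds in DMSO for 2 hr at 37 C, then induced with 1 uM final doxycycline for 16 hr. Viability was read as ATP by CellTiter-Glo luminescence after 30 min.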

[7] = molecular target: Nuclear receptor ROR-gamma (Homo sapiens) (UniProt P51449); assay: qHTS assay to identify small molecule antagonists of the retinoid-related orphan receptor gamma (ROR-gamma) signaling pathway (AID 1159521)
Outline: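 Cells were plated, rested 4 h at 37 C, exposed to compounds for 2 h, then given 1 uM final doxycycline hyclate to induce RORγ expression. After 16 h, ONE-Glo luminescence from the ROR response element reporter was measured.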

[8] = qHTS assay to identify small molecule agonists of the AP-1 signaling pathway - cell viability counter screen (AID 1159525; calls by dose curve; further: nearly all actives have a fitted effect of over 55% in size)
Outline: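 Each titration point was normalised to DMSO and tetra n-octyl ammonium bromide controls. The read was Cell Titer Glo luminescence after 30 min at RT, following 5 h compound exposure of ME-180 AP-1-bla cells at 37 °C.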

[9] = qHTS assay to identify small molecule agonists of the AP-1 signaling pathway (AID 1159526; calls by dose curve; further: on the % scale 0 is the no-effect control and ±100 the full control effect)
[10] = molecular target: Retinoic acid receptor RXR-alpha (Homo sapiens) (UniProt P19793); assay: qHTS assay to identify small molecule agonists of the RXR signaling pathway (AID 1159527; calls by dose curve; further: on the % scale 0 is the no-effect control and ±100 the full control effect; nearly all actives have a fitted effect of over 35% in size)
Outline: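 Cells plated at 2,000/well, rested 5 hr at 37 C, pin-dosed with DMSO compound solutions, incubated 16 hr, then loaded with B/G FRET substrate for 2 hr at RT before dual-emission fluorescence reading.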

[11] = qHTS assay to identify small molecule agonists of the RXR signaling pathway - cell viability counter screen (AID 1159529)
Outline: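 Steps: seed RXR-alpha-UAS-bla HEK 293T cells in assay medium containing 2% charcoal-stripped FBS; incubate 5 hr; add compounds in DMSO; incubate 16 hr at 37 C; after the bla read, add CellTiter-Glo and read luminescence at 30 min.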

[12] = qHTS assay to identify small molecule antagonists of the retinoid acid receptor (RAR) signaling pathway - cell viability counter screen (AID 1159551); further: on the % scale 0 is the no-effect control and ±100 the full control effect; nearly all actives have a fitted effect of over 35% in size
Outline: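 Cells (C3RL4) are plated, incubated overnight, dosed with compound in DMSO, then given retinol at 1 uM final. After 6 h at 37 C, CellTiter-Glo is added and luminescence read following 30 min at room temperature.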

Retinoic acid receptor RXR-alpha (Homo sapiens), sequence (P19793 whole entry, looked up): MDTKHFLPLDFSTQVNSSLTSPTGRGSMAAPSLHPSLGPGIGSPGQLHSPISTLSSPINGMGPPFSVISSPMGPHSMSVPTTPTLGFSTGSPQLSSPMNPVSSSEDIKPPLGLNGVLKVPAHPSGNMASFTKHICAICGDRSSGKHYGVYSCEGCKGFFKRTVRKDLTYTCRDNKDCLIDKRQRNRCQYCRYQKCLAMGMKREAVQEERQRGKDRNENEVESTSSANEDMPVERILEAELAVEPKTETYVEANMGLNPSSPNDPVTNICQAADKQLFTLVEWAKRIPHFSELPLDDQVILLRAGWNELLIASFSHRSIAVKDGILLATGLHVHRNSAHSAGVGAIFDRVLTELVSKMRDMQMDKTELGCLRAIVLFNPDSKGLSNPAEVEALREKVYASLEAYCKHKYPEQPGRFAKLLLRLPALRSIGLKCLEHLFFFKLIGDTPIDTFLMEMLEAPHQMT

CCCCCCC#CC(=O)OC
inactive: outcome [1] | outcome [2] | outcome [3] | outcome [4] | outcome [5] | outcome [6] | Potency [7] | outcome [8] | outcome [9] | Potency [10] | Potency [11] | outcome [12]

O=Cc1cccc(Br)c1
inactive: outcome [1] | outcome [2] | outcome [3] | outcome [4] | outcome [5] | outcome [6] | Potency [7] | outcome [8] | outcome [9] | Potency [10] | Potency [11] | outcome [12]

Cc1coc2ccccc2c1=O
inactive: outcome [1] | outcome [2] | outcome [3] | outcome [4] | outcome [5] | outcome [6] | Potency [7] | outcome [8] | outcome [9] | Potency [10] | Potency [11] | outcome [12]

CCNC(=O)[C@@H]1CCCN1C(=O)[C@H](CCCN=C(N)N)NC(=O)[C@H](CC(C)C)NC(=O)CNC(=O)[C@H](Cc1ccc(O)cc1)NC(=O)[C@H](CO)NC(=O)[C@H](Cc1c[nH]c2ccccc12)NC(=O)[C@H](Cc1cnc[nH]1)NC(=O)[C@@H]1CCC(=O)N1 ([pGlu]HWSYGLRP-NHEt)
inactive: outcome [1] | outcome [2] | outcome [3] | outcome [4] | outcome [5] | outcome [6] | Potency [7] | outcome [8] | outcome [9] | Potency [10] | Potency [11] | outcome [12]

CC1=NN(c2cccc(S(=O)(=O)O)c2)C(=O)C1
inactive: outcome [1] | outcome [3] | outcome [4] | outcome [5] | outcome [6] | Potency [7] | outcome [8] | outcome [9] | Potency [10] | Potency [11] | outcome [12]

CCCCCCCCCCCCCCCCCCO
inactive: outcome [1] | outcome [2] | outcome [3] | outcome [4] | outcome [5] | outcome [6] | Potency [7] | outcome [8] | outcome [9] | Potency [10] | Potency [11] | outcome [12]

CCOC(=O)c1ccccc1
inactive: outcome [1] | outcome [2] | outcome [3] | outcome [4] | outcome [5] | outcome [6] | Potency [7] | outcome [8] | outcome [9] | Potency [10] | Potency [11] | outcome [12]

CC1(C)OC[C@@H](COC(=O)CCc2ccc(OC[C@@H](O)CNCCNC(=O)N3CCOCC3)cc2)O1
inactive: outcome [1] | outcome [2] | outcome [3] | outcome [4] | outcome [5] | outcome [6] | Potency [7] | outcome [8] | outcome [9] | Potency [10] | Potency [11] | outcome [12]

CCCCc1ccc2c(n1)[C@@H](c1ccc(OC)cc1C[C@H](C)C(=O)O)[C@H](C(=O)O)[C@H]2c1ccc2c(c1)OCO2
inactive: outcome [1] | outcome [2] | outcome [3] | outcome [4] | outcome [5] | outcome [6] | Potency [7] | outcome [8] | outcome [9] | Potency [10] | Potency [11] | outcome [12]

CC(C)=CCC/C(C)=C/C#N
inactive: outcome [1] | outcome [2] | outcome [3] | outcome [4] | outcome [5] | outcome [6] | Potency [7] | outcome [8] | outcome [9] | Potency [10] | Potency [11] | outcome [12]

[O-][n+]1cccc(CO)c1
inactive: outcome [1] | outcome [2] | outcome [3] | outcome [4] | outcome [5] | outcome [6] | Potency [7] | outcome [8] | outcome [9] | Potency [10] | Potency [11] | outcome [12]

CC(CC=O)CC(C)(C)C (centres undefined)
inactive: outcome [1] | outcome [2] | outcome [3] | outcome [4] | outcome [5] | outcome [6] | Potency [7] | outcome [8] | outcome [9] | Potency [10] | Potency [11] | outcome [12]

CC(C)(C)C(=O)c1ccccc1
inactive: outcome [1] | outcome [2] | outcome [3] | outcome [4] | outcome [5] | outcome [6] | Potency [7] | outcome [8] | outcome [9] | Potency [10] | Potency [11] | outcome [12]

COc1cc2c(cc1OC)-c1cc3ccc(OC)c(OC)c3c[n+]1CC2
inactive: outcome [1] | outcome [3] | outcome [4] | outcome [5] | outcome [6] | Potency [7] | outcome [8] | outcome [9] | Potency [10] | Potency [11] | outcome [12]

Cc1cc(C)c(N=Nc2c(O)c(S(=O)(=O)O)cc3cc(S(=O)(=O)O)ccc23)cc1C
inactive: activity change, negative = cytotoxicity [1] -8.28% [at 5.95 µM] | viability change, negative = cytotoxic [2] 8.22% [at 6.95 µM] | activity, negative = cytotoxic [3] -2.06% [at 6.95 µM] | activation [4] -3.13% [at 6.95 µM] | activity change, negative = cytotoxicity [5] 9.59% [at 6.95 µM] | activity, negative = cytotoxicity [6] -7.94% [at 8.39 µM] | activity change, negative = inhibition [7] -3.58% [at 8.39 µM] | viability change, negative = cytotoxic [8] -9.8% [at 6.97 µM] | activation [9] 6% [at 6.97 µM] | activation [10] 2.6% [at 6.98 µM] | activity change, negative = cytotoxicity [11] -2.64% [at 6.97 µM] | activity change, negative = cytotoxicity [12] 0.446% [at 8.39 µM]

CCOCC(C)O (centres undefined)
inactive: outcome [1] | outcome [3] | outcome [4] | outcome [5] | outcome [6] | Potency [7] | outcome [8] | outcome [9] | Potency [10] | Potency [11] | outcome [12]

CC1=C(C/C=C(\C)CCC[C@H](C)CCC[C@H](C)CCCC(C)C)C(=O)c2ccccc2C1=O
inactive: outcome [1] | outcome [2] | outcome [3] | outcome [4] | outcome [5] | outcome [6] | Potency [7] | outcome [8] | outcome [9] | Potency [10] | Potency [11] | outcome [12]

CC(C)(N)C#N
inactive: outcome [1] | outcome [2] | outcome [3] | outcome [4] | outcome [5] | outcome [6] | Potency [7] | outcome [8] | outcome [9] | Potency [10] | Potency [11] | outcome [12]

CC(C)(C#N)Nc1nc(Cl)nc(NC2CC2)n1
inactive: outcome [1] | outcome [2] | outcome [3] | outcome [4] | outcome [5] | outcome [6] | Potency [7] | outcome [8] | outcome [9] | Potency [10] | Potency [11] | outcome [12]

OCCCCCO
inactive: outcome [1] | outcome [2] | outcome [3] | outcome [4] | outcome [5] | outcome [6] | Potency [7] | outcome [8] | outcome [9] | Potency [10] | Potency [11] | outcome [12]

CC(C)(C)OC(=O)c1cccc(N)c1
inactive: outcome [1] | outcome [2] | outcome [3] | outcome [4] | outcome [5] | outcome [6] | Potency [7] | outcome [8] | outcome [9] | Potency [10] | Potency [11] | outcome [12]
